Test results: paper PMC11006913
Changes are numbered by the printed parent chain.

How the values were obtained:
Experiment in all cases: PBM; 200 nM protein, PBS
Conditions in all cases: dsDNA, one strand shown
HOXB4 [1] = biological target: HOXB4 (Homo sapiens, UniProt P17483 148-234)
ALX4 = ALX4 (Homo sapiens, UniProt Q9H161 200-286)
PRRX1 [2] = biological target: PRRX1 (Homo sapiens, UniProt P54821 80-166, F113S)
HOXB6 = HOXB6 (Homo sapiens, UniProt P17509 132-218, K202E)
HOXA4 [3] = biological target: HOXA4 (Homo sapiens, UniProt Q00056 201-287, R217L)
HOXB4 [4] = biological target: HOXB4 (Homo sapiens, UniProt P17483 148-234, V174I)
PAX4 [5] = biological target: T1, PAX4 (Homo sapiens, UniProt O43316 9-242, R200Q)
T1 sequence: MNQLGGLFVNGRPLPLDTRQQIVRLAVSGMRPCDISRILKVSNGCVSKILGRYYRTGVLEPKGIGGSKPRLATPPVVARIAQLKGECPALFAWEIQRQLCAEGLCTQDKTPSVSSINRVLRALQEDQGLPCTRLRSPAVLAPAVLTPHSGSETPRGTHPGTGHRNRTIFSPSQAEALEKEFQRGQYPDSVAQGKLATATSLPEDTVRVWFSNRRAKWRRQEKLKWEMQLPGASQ

MSX2 [6] = biological target: MSX2 (Homo sapiens, UniProt P35548 130-214)
PAX4 [7] = biological target: T2, PAX4 (Homo sapiens, UniProt O43316 9-242, F177Y)
T2 sequence: T1 sequence with F169Y, Q192R

MSX2 [8] = biological target: MSX2 (Homo sapiens, UniProt P35548 130-214, F161Y)
HOXA4 [9] = biological target: HOXA4 (Homo sapiens, UniProt Q00056 201-287, W262F)
PRRX1 [10] = biological target: PRRX1 (Homo sapiens, UniProt P54821 80-166)
VENTX [11] = biological target: T3, VENTX (Homo sapiens, UniProt O95231 78-163, R121Q)
T3 sequence: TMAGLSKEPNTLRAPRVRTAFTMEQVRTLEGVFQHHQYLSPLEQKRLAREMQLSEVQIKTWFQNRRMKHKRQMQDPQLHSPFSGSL

VENTX [12] = biological target: T4, VENTX (Homo sapiens, UniProt O95231 78-163, Y115F)
T4 sequence: T3 sequence with Y38F, Q44R

HOXA2 [13] = biological target: HOXA2 (Homo sapiens, UniProt O43364 129-215, R185T)
HOXA2 [14] = biological target: HOXA2 (Homo sapiens, UniProt O43364 129-215, R185K)
VAX1 [15] = biological target: VAX1 (Homo sapiens, UniProt Q5SQQ9 86-172, T142I)
VAX1 [16] = biological target: VAX1 (Homo sapiens, UniProt Q5SQQ9 86-172, K157R)
PAX4 [17] = biological target: T5, PAX4 (Homo sapiens, UniProt O43316 9-242, R200K)
T5 sequence: T1 sequence with Q192K

PAX4 [18] = biological target: T6, PAX4 (Homo sapiens, UniProt O43316 9-242, F177V)
T6 sequence: T1 sequence with F169V, Q192R

Sequence of HOXA4 (Homo sapiens, UniProt Q00056 201-287, W262F) (Q00056 201-287 W262F): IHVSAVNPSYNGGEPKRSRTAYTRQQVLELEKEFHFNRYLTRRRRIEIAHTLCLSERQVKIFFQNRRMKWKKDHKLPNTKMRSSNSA
Sequence of VAX1 (Homo sapiens, UniProt Q5SQQ9 86-172, T142I) (Q5SQQ9 86-172 T142I): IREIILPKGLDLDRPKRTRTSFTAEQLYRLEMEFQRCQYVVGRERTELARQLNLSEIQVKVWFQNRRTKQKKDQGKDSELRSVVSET
Sequence of HOXB6 (P17509 132-218 K202E): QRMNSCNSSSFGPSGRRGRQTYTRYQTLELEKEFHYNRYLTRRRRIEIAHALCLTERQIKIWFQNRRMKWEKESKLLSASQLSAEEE
Sequence of VAX1 (Homo sapiens, UniProt Q5SQQ9 86-172, K157R) (Q5SQQ9 86-172 K157R): as the sequence (Q5SQQ9 86-172 T142I) above, with I57T, K72R counted along it
Sequence of HOXA4 (Homo sapiens, UniProt Q00056 201-287, R217L) (Q00056 201-287 R217L): as the sequence (Q00056 201-287 W262F) above, with R17L, F62W counted along it
Sequence of HOXB4 (Homo sapiens, UniProt P17483 148-234) (P17483 148-234): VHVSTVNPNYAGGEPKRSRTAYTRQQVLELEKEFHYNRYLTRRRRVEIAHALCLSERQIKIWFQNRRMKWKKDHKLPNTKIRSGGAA
Sequence of PRRX1 (Homo sapiens, UniProt P54821 80-166) (P54821 80-166): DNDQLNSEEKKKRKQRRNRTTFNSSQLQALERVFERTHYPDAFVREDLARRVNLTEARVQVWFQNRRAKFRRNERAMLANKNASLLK
Sequence of HOXA2 (Homo sapiens, UniProt O43364 129-215, R185K) (O43364 129-215 R185K): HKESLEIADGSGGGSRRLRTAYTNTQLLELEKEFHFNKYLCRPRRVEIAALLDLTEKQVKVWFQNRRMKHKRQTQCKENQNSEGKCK
Sequence of ALX4 (Q9H161 200-286): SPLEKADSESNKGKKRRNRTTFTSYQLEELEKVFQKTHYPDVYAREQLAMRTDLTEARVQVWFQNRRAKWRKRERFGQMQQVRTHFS
Sequence of PRRX1 (Homo sapiens, UniProt P54821 80-166, F113S) (P54821 80-166 F113S): as the sequence (P54821 80-166) above, with F34S counted along it
Sequence of HOXB4 (Homo sapiens, UniProt P17483 148-234, V174I) (P17483 148-234 V174I): as the sequence (P17483 148-234) above, with V27I counted along it
Sequence of MSX2 (Homo sapiens, UniProt P35548 130-214, F161Y) (P35548 130-214 F161Y): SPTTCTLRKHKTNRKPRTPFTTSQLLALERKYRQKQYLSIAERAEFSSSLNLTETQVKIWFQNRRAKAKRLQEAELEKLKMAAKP
Sequence of MSX2 (Homo sapiens, UniProt P35548 130-214) (P35548 130-214): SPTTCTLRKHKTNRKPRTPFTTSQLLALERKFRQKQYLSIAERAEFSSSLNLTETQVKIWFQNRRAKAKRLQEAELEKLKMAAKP
Sequence of HOXA2 (Homo sapiens, UniProt O43364 129-215, R185T) (O43364 129-215 R185T): as the sequence (O43364 129-215 R185K) above, with K57T counted along it

Sequence | binding signal (HOXB4 [1]) | binding signal (ALX4) | binding signal (PRRX1 [2]) | binding signal (HOXB6) | binding signal (HOXA4 [3]) | binding signal (HOXB4 [4]) | binding signal (PAX4 [5]) | binding signal (MSX2 [6]) | binding signal (PAX4 [7]) | binding signal (MSX2 [8]) | binding signal (HOXA4 [9]) | binding signal (PRRX1 [10]) | binding signal (VENTX [11]) | binding signal (VENTX [12]) | binding signal (HOXA2 [13]) | binding signal (HOXA2 [14]) | binding signal (VAX1 [15]) | binding signal (VAX1 [16]) | binding signal (PAX4 [17]) | binding signal (PAX4 [18])
ATAATTGA | 13 upbm affinity estimate (log intensity, higher = more binding, comparable within an allelic series) | 14 upbm affinity estimate (log intensity, higher = more binding, comparable within an allelic series) | 11.5 upbm affinity estimate (log intensity, higher = more binding, comparable within an allelic series) | 10 upbm affinity estimate (log intensity, higher = more binding, comparable within an allelic series) | 12 upbm affinity estimate (log intensity, higher = more binding, comparable within an allelic series) | 13.7 upbm affinity estimate (log intensity, higher = more binding, comparable within an allelic series) | 11.9 upbm affinity estimate (log intensity, higher = more binding, comparable within an allelic series) | 13.8 upbm affinity estimate (log intensity, higher = more binding, comparable within an allelic series) | 11 upbm affinity estimate (log intensity, higher = more binding, comparable within an allelic series) | 13.5 upbm affinity estimate (log intensity, higher = more binding, comparable within an allelic series) | 11.3 upbm affinity estimate (log intensity, higher = more binding, comparable within an allelic series) | 13.5 upbm affinity estimate (log intensity, higher = more binding, comparable within an allelic series) | – | – | – | – | – | – | – | –
CAATTACC | 13 upbm affinity estimate (log intensity, higher = more binding, comparable within an allelic series) | 13.9 upbm affinity estimate (log intensity, higher = more binding, comparable within an allelic series) | 10.9 upbm affinity estimate (log intensity, higher = more binding, comparable within an allelic series) | 9.82 upbm affinity estimate (log intensity, higher = more binding, comparable within an allelic series) | 11.9 upbm affinity estimate (log intensity, higher = more binding, comparable within an allelic series) | 13.7 upbm affinity estimate (log intensity, higher = more binding, comparable within an allelic series) | – | 13.8 upbm affinity estimate (log intensity, higher = more binding, comparable within an allelic series) | – | 13.5 upbm affinity estimate (log intensity, higher = more binding, comparable within an allelic series) | – | 13.3 upbm affinity estimate (log intensity, higher = more binding, comparable within an allelic series) | 11.7 upbm affinity estimate (log intensity, higher = more binding, comparable within an allelic series) | 11.5 upbm affinity estimate (log intensity, higher = more binding, comparable within an allelic series) | 12.6 upbm affinity estimate (log intensity, higher = more binding, comparable within an allelic series) | 13.1 upbm affinity estimate (log intensity, higher = more binding, comparable within an allelic series) | 12.5 upbm affinity estimate (log intensity, higher = more binding, comparable within an allelic series) | 12.5 upbm affinity estimate (log intensity, higher = more binding, comparable within an allelic series) | – | –
TCAATTAA | 13.3 upbm affinity estimate (log intensity, higher = more binding, comparable within an allelic series) | 14.1 upbm affinity estimate (log intensity, higher = more binding, comparable within an allelic series) | 11.3 upbm affinity estimate (log intensity, higher = more binding, comparable within an allelic series) | 9.94 upbm affinity estimate (log intensity, higher = more binding, comparable within an allelic series) | 12.4 upbm affinity estimate (log intensity, higher = more binding, comparable within an allelic series) | 14 upbm affinity estimate (log intensity, higher = more binding, comparable within an allelic series) | 11.8 upbm affinity estimate (log intensity, higher = more binding, comparable within an allelic series) | 13.9 upbm affinity estimate (log intensity, higher = more binding, comparable within an allelic series) | – | 13.5 upbm affinity estimate (log intensity, higher = more binding, comparable within an allelic series) | 11.8 upbm affinity estimate (log intensity, higher = more binding, comparable within an allelic series) | 13.5 upbm affinity estimate (log intensity, higher = more binding, comparable within an allelic series) | 12 upbm affinity estimate (log intensity, higher = more binding, comparable within an allelic series) | 11.6 upbm affinity estimate (log intensity, higher = more binding, comparable within an allelic series) | 13.1 upbm affinity estimate (log intensity, higher = more binding, comparable within an allelic series) | 13.2 upbm affinity estimate (log intensity, higher = more binding, comparable within an allelic series) | 13.1 upbm affinity estimate (log intensity, higher = more binding, comparable within an allelic series) | 13 upbm affinity estimate (log intensity, higher = more binding, comparable within an allelic series) | – | –
CCTAATTA | 13.5 upbm affinity estimate (log intensity, higher = more binding, comparable within an allelic series) | 14.5 upbm affinity estimate (log intensity, higher = more binding, comparable within an allelic series) | 11.6 upbm affinity estimate (log intensity, higher = more binding, comparable within an allelic series) | 10 upbm affinity estimate (log intensity, higher = more binding, comparable within an allelic series) | 12.6 upbm affinity estimate (log intensity, higher = more binding, comparable within an allelic series) | 14.2 upbm affinity estimate (log intensity, higher = more binding, comparable within an allelic series) | 12.5 upbm affinity estimate (log intensity, higher = more binding, comparable within an allelic series) | 14.1 upbm affinity estimate (log intensity, higher = more binding, comparable within an allelic series) | 11.3 upbm affinity estimate (log intensity, higher = more binding, comparable within an allelic series) | 13.7 upbm affinity estimate (log intensity, higher = more binding, comparable within an allelic series) | 12.3 upbm affinity estimate (log intensity, higher = more binding, comparable within an allelic series) | 13.6 upbm affinity estimate (log intensity, higher = more binding, comparable within an allelic series) | 12.6 upbm affinity estimate (log intensity, higher = more binding, comparable within an allelic series) | 12.4 upbm affinity estimate (log intensity, higher = more binding, comparable within an allelic series) | 14 upbm affinity estimate (log intensity, higher = more binding, comparable within an allelic series) | 13.8 upbm affinity estimate (log intensity, higher = more binding, comparable within an allelic series) | 13.9 upbm affinity estimate (log intensity, higher = more binding, comparable within an allelic series) | 14.1 upbm affinity estimate (log intensity, higher = more binding, comparable within an allelic series) | 12.1 upbm affinity estimate (log intensity, higher = more binding, comparable within an allelic series) | 10.8 upbm affinity estimate (log intensity, higher = more binding, comparable within an allelic series)
TATTAGAA | 10.9 upbm affinity estimate (log intensity, higher = more binding, comparable within an allelic series) | – | – | – | – | 11 upbm affinity estimate (log intensity, higher = more binding, comparable within an allelic series) | 11 upbm affinity estimate (log intensity, higher = more binding, comparable within an allelic series) | – | – | – | – | – | – | – | – | – | – | – | 11 upbm affinity estimate (log intensity, higher = more binding, comparable within an allelic series) | 10.3 upbm affinity estimate (log intensity, higher = more binding, comparable within an allelic series)
TAATTAGA | 13.5 upbm affinity estimate (log intensity, higher = more binding, comparable within an allelic series) | 14.5 upbm affinity estimate (log intensity, higher = more binding, comparable within an allelic series) | 11.9 upbm affinity estimate (log intensity, higher = more binding, comparable within an allelic series) | 10 upbm affinity estimate (log intensity, higher = more binding, comparable within an allelic series) | 12.5 upbm affinity estimate (log intensity, higher = more binding, comparable within an allelic series) | 14.2 upbm affinity estimate (log intensity, higher = more binding, comparable within an allelic series) | 12.7 upbm affinity estimate (log intensity, higher = more binding, comparable within an allelic series) | 14.1 upbm affinity estimate (log intensity, higher = more binding, comparable within an allelic series) | 11.5 upbm affinity estimate (log intensity, higher = more binding, comparable within an allelic series) | 13.7 upbm affinity estimate (log intensity, higher = more binding, comparable within an allelic series) | 12.1 upbm affinity estimate (log intensity, higher = more binding, comparable within an allelic series) | 13.6 upbm affinity estimate (log intensity, higher = more binding, comparable within an allelic series) | 12.5 upbm affinity estimate (log intensity, higher = more binding, comparable within an allelic series) | 12.4 upbm affinity estimate (log intensity, higher = more binding, comparable within an allelic series) | 13.9 upbm affinity estimate (log intensity, higher = more binding, comparable within an allelic series) | 13.9 upbm affinity estimate (log intensity, higher = more binding, comparable within an allelic series) | 13.7 upbm affinity estimate (log intensity, higher = more binding, comparable within an allelic series) | 13.9 upbm affinity estimate (log intensity, higher = more binding, comparable within an allelic series) | 12.2 upbm affinity estimate (log intensity, higher = more binding, comparable within an allelic series) | 11 upbm affinity estimate (log intensity, higher = more binding, comparable within an allelic series)
